We go through 28 compounds from PubChem BioAssay AID1851 (National Center for Advancing Translational Sciences (NCATS), 2009).

The campaign covered roughly 16,000 compounds. About 5,100 (32%) were called active. Not shown: some 25% with an inconclusive outcome. Calls come from the whole dose curve; as a rule, active = well fitted curve in the direction sought with a large enough effect; inconclusive = small, poorly fitted or top-dose-only effect, or effect the other way; inactive = no such curve, though single readings can be large or run the other way. This is one part of the list.
% is set by controls: 0 for no effect and ±100 for the full control effect.

This assay deals with Cytochrome P450 3A4 (Homo sapiens) (UniProt P08684). The assay can be described thus: Cytochrome panel assay with activity outcomes. Conditions: recombinant CYP, pro-luciferin dealkylation, luminescence, p450-cyp3a4; series mostly up to 57.1 µM.
Sequence of Cytochrome P450 3A4 (Homo sapiens) (P08684 whole entry, looked up): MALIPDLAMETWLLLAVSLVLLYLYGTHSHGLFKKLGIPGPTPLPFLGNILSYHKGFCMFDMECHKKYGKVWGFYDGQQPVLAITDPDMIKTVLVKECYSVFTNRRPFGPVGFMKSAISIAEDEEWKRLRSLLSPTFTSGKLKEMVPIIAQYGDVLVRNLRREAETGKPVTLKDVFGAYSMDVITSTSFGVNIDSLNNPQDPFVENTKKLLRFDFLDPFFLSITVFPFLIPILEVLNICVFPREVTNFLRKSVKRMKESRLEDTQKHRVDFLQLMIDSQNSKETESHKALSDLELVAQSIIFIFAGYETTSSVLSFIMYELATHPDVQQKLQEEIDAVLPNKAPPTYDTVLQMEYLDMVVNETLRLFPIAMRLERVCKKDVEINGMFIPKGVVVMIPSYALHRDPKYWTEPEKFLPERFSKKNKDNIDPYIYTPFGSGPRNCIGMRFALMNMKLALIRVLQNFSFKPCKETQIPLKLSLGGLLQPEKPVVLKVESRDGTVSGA
Regarding `CC[C@H](C(=O)c1cccs1)C(O)(C(F)(F)F)C(F)(F)F`, the activity, negative = inhibition was -6.43% [at 11.4 µM] (inactive). Still for that read-out and setting: to `OC[C@H](S)CS` belongs -9.69% [at 11.4 µM] (inactive).

Take `C/C(=N\NC(=O)CC1N=C(Cc2ccccc2)NNC1=O)c1ccc(Cl)cc1Cl` (stereo not drawn): the AC50 (commonly the concentration at which the activity in the assay is half-maximal) was 1.26 µM (active).

As to `NC1CCN(c2cccc(Cl)n2)CC1`, the AC50 entry was “inactive”. Same read-out and setting: as for `Cc1noc(C)c1C(=O)N1CCC[C@@]2(CCN(C(=O)Nc3ccccc3)C2)C1`, the figure is 15.8 µM (active); as for `Cc1cccc(CNc2cc(-c3ccoc3)ncn2)c1`, 7.94 µM (active). Still for that read-out and setting: as for `C=C[C@H](N)CCC(=O)O`, the entry is “inactive”. For the compound `CCNc1ncc2ncc(=O)n(C3CC3)c2n1`, the AC50 result was “inactive”. For `NC/C=C\C(=O)O`, the AC50 entry was “inactive”. Same read-out and setting: to `CN1CCC(=NNC(=O)CSCc2ccccc2)CC1` belongs 17.8 µM (active); to `CCC(=O)Nc1c2c(nc3c1CCC3)CCCC2`, “inactive”. On the same count and under the same terms, to `CN1C(C(=O)Nc2ccccn2)=C(O)c2sccc2S1(=O)=O` belongs “inactive”; to `CC12COC3(C(=O)Nc4nccs4)CC1CCC32C` (stereo not drawn), 14.1 µM (active). With `COc1ccc(Nc2ncc(C(=O)N3CCN(c4ccc(F)cc4)CC3)c3ccccc23)cc1`, the activity, negative = inhibition was -5.25% [at 2.29 µM] (inactive). For the compound `COC(=O)N1CC(=O)N(OC)C1c1ccc(Cl)cc1Cl` (stereo not drawn), the AC50 result is “inactive”. On to `CC(=O)NN1C(=O)/C(=C\c2ccc(C)cc2)SC1=S`, for which the AC50 result is “inactive”. Turning to `COc1c(Cl)cc(Cl)cc1CNCCNCCO`, the AC50 result was “inactive”. As to `O=C(/C=C/c1ccc(Br)cc1)NC1CCCCCC1`, the activity, negative = inhibition was -12.6% [at 11.4 µM] (inactive).

As to `CC(C)Oc1ccc2ccccc2c1C=O`, the activity, negative = inhibition was 6.45% [at 2.29 µM] (inactive). As to `Cc1cc(NC(=O)c2ccccc2Cl)c(C(C)C)cc1O`, the half-maximal activity concentration (AC50) was 25.1 µM (active). With `Cc1cc(NC(=O)c2c([N+](=O)[O-])c(C)nn2C)no1`, the AC50 entry is “inactive”. `Cc1ccccc1-c1nccc(NCCN2CCOCC2)n1`: the AC50 is 25.1 µM (active). As to `Nc1nc(-c2ccccc2)c(-c2ccccc2)c(-c2nc(N)nc(-c3ccccc3)c2-c2ccccc2)n1`, the activity, negative = inhibition is 4.04% [at 11.4 µM] (inactive). Consider `CCOC(=O)c1sc(N(Cc2ccccc2)C(=O)CN2C(=O)CN(C)C2=O)nc1C`, for which the half-maximal activity concentration (AC50) was 12.6 µM (active). As for `N#Cc1cccc(-c2ccc3ncnc(N4CCNCC4)c3c2)c1`, the half-maximal activity concentration (AC50) was 20 µM (active). For `C[C@H](N)C(=O)O`, the AC50 entry was “inactive”. The same measure, in the same setting: to `CCn1c(SCC(=O)Nc2ccc3c(c2)OCCO3)nc2c(c1=O)SC(C)C2` (stereo not drawn) belongs 10 µM (active); to `O=C1N=C(N2CCOCC2)S/C1=C\C=C/c1ccccc1`, “inactive”.
